Measured values taken from PMC7862700, “An all-to-all approach to the identification of sequence-specific readers for epigenetic DNA modifications on cytosine”.

Experiments:
Assay in all cases: DAPPL (digital affinity profiling via proximity ligation, sequencing); 10 mM Tris-HCl pH 7.5, 50 mM NaCl, 1 mM DTT, 4% glycerol, room temperature, 30 min; GST-TFs on glutathione beads, 16-mer random dsDNA library, 0.1% formaldehyde crosslink after washing; high values mean tight binding
FLI1 = target: T1, FLI1 (Homo sapiens, UniProt Q01543 1-452); conditions: protein: recombinant; tags: N-terminal GST; dsDNA, one strand shown
T1 sequence: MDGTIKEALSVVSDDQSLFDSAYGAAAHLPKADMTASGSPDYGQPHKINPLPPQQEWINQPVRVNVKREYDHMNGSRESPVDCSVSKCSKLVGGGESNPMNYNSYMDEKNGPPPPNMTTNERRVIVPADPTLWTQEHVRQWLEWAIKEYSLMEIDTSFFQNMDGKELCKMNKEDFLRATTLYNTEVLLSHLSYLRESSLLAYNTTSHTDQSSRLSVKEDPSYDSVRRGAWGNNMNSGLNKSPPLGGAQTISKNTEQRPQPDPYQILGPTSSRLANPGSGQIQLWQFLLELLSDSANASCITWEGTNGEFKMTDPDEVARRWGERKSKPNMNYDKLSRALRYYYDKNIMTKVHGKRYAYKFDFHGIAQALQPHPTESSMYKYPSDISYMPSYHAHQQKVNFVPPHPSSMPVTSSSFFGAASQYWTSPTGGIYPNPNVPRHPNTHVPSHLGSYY
Summary of the method: (§1)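 Sequencing on an Illumina NextSeq500 followed washing, crosslinking with 0.1% formaldehyde, proximity ligation (BsaI/T4 ligase, 1 h, 37 °C) and PCR amplification of pools that had been incubated for 30 min at room temperature with 200 nmole of a random double-stranded 16-mer DNA library in Tris/NaCl/DTT/glycerol buffer. Each pool held DNA-barcoded human transcription factors, expressed in yeast as GST fusions and captured on glutathione beads, plus a tag-only sample. Binding signal is a hexamer's read frequency for a factor divided by its frequency in the tag-only sample.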

ELK1 = target: T2, ELK1 (Homo sapiens, UniProt P19419 1-428); conditions: protein: recombinant; tags: N-terminal GST; dsDNA, one strand shown
T2 sequence: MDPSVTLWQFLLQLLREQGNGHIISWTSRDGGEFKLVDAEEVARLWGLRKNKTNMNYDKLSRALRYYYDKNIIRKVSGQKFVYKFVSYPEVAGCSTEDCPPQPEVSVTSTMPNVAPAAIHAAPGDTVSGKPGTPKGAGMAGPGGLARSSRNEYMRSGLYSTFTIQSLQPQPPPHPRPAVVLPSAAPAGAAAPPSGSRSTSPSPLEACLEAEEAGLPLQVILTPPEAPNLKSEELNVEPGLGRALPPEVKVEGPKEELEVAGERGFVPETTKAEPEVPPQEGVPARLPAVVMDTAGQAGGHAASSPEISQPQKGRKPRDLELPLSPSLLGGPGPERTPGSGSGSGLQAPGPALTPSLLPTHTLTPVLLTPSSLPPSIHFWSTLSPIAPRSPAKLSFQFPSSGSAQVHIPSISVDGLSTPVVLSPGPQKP
Summary of the method: as §1

GABPA = target: T3, GABPA (Homo sapiens, UniProt Q06546 1-454); conditions: protein: recombinant; tags: N-terminal GST; dsDNA, one strand shown
T3 sequence: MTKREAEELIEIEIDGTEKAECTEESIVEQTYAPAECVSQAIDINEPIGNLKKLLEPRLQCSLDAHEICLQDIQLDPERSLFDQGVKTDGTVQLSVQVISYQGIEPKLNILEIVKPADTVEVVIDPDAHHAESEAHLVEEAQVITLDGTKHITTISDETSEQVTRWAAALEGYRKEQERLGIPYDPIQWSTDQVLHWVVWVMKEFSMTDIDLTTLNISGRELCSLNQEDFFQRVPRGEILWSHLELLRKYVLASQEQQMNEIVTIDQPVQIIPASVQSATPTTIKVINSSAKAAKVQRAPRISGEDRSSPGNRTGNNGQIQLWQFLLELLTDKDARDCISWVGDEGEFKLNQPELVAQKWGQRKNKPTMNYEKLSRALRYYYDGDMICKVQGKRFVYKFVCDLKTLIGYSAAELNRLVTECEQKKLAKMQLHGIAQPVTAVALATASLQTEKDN
Summary of the method: as §1

ERG = target: T4, ERG (Homo sapiens, UniProt P11308 1-479); conditions: protein: recombinant; tags: N-terminal GST; dsDNA, one strand shown
T4 sequence: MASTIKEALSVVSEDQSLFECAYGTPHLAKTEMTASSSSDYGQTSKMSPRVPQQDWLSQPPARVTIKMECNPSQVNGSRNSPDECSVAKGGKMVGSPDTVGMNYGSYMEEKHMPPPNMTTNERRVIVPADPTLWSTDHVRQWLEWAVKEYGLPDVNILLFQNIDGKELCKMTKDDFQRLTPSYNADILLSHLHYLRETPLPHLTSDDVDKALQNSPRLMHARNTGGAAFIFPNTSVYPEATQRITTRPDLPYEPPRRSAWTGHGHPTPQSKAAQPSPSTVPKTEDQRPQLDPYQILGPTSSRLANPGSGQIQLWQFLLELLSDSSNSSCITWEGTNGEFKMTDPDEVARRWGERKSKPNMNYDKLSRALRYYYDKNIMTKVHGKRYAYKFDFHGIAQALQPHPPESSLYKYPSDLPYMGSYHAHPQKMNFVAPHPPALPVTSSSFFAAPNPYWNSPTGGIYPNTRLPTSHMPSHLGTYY
Summary of the method: as §1

ELF1 = ELF1 (Homo sapiens, UniProt P32519 1-619); conditions: protein: recombinant; tags: N-terminal GST; dsDNA, one strand shown
Summary of the method: as §1

EHF = target: T5, EHF (Homo sapiens, UniProt Q9NZC4 1-300); conditions: protein: recombinant; tags: N-terminal GST; dsDNA, one strand shown
T5 sequence: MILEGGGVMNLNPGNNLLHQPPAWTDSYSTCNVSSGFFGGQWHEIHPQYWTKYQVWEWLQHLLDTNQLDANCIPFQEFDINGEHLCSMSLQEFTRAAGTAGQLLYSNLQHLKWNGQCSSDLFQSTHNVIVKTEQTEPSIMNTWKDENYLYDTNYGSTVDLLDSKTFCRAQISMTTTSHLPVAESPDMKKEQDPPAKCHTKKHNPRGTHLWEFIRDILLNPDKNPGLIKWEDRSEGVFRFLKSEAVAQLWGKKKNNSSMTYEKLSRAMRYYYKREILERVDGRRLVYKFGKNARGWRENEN
Summary of the method: as §1

SPI1 = SPI1 (Homo sapiens, UniProt P17947 1-270); conditions: protein: recombinant; tags: N-terminal GST; dsDNA, one strand shown
Summary of the method: as §1

SPIB = SPIB (Homo sapiens, UniProt Q01892 1-262); conditions: protein: recombinant; tags: N-terminal GST; dsDNA, one strand shown
Summary of the method: as §1

ELK3 = target: T6, ELK3 (Homo sapiens, UniProt P41970 1-407); conditions: protein: recombinant; tags: N-terminal GST; dsDNA, one strand shown
T6 sequence: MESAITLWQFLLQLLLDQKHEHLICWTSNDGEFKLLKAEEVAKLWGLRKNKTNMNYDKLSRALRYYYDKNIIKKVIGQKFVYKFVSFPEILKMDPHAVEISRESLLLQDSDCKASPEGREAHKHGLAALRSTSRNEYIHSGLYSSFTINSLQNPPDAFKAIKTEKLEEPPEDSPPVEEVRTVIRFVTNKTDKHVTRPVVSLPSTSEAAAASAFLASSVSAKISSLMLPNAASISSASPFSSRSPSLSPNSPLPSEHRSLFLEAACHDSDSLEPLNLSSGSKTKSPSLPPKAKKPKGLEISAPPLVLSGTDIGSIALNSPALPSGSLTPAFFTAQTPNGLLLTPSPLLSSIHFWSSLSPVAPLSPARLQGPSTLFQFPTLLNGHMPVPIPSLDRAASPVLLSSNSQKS
Summary of the method: as §1

FEV = target: T7, FEV (Homo sapiens, UniProt Q99581 1-238); conditions: protein: recombinant; tags: N-terminal GST; dsDNA, one strand shown
T7 sequence: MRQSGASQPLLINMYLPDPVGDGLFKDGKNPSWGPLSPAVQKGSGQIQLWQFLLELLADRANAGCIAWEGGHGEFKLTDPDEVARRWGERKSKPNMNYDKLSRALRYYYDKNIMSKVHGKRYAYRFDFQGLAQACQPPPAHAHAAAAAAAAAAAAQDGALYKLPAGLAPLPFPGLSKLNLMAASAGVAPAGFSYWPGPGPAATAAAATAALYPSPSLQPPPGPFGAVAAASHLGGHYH
Summary of the method: as §1

ETV5 = ETV5 (Homo sapiens, UniProt P41161 1-510); conditions: protein: recombinant; tags: N-terminal GST; dsDNA, one strand shown
Summary of the method: as §1

HSF1 = HSF1 (Homo sapiens, UniProt Q00613 1-529); conditions: protein: recombinant; tags: N-terminal GST; chain copies: 3; dsDNA, one strand shown
Summary of the method: as §1

SPIC = target: T8, SPIC (Homo sapiens, UniProt Q8N5J4 1-248); conditions: protein: recombinant; tags: N-terminal GST; dsDNA, one strand shown
T8 sequence: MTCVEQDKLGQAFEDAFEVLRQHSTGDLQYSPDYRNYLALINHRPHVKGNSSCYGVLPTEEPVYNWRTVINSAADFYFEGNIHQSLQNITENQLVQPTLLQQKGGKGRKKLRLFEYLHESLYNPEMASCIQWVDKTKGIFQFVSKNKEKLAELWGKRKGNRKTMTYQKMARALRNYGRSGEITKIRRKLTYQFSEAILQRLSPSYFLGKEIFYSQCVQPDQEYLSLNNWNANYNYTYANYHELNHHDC
Summary of the method: as §1

ELF4 = ELF4 (Homo sapiens, UniProt Q99607 1-663); conditions: protein: recombinant; tags: N-terminal GST; dsDNA, one strand shown
Summary of the method: as §1

ELK4 = target: T9, ELK4 (Homo sapiens, UniProt P28324-2 1-405); conditions: protein: recombinant; tags: N-terminal GST; dsDNA, one strand shown
T9 sequence: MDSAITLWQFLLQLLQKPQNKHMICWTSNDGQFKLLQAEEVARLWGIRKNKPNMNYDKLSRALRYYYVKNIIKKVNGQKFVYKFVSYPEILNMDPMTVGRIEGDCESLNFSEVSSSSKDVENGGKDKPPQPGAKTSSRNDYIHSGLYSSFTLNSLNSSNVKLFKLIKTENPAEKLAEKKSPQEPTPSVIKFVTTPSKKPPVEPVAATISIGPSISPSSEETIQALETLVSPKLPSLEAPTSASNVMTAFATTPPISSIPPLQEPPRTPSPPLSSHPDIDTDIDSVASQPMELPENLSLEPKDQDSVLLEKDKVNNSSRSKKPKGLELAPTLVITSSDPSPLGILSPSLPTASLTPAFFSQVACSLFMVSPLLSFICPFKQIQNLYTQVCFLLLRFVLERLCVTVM
Summary of the method: as §1

ETV2 = target: T10, ETV2 (Homo sapiens, UniProt O00321 1-342); conditions: protein: recombinant; tags: N-terminal GST; dsDNA, one strand shown
T10 sequence: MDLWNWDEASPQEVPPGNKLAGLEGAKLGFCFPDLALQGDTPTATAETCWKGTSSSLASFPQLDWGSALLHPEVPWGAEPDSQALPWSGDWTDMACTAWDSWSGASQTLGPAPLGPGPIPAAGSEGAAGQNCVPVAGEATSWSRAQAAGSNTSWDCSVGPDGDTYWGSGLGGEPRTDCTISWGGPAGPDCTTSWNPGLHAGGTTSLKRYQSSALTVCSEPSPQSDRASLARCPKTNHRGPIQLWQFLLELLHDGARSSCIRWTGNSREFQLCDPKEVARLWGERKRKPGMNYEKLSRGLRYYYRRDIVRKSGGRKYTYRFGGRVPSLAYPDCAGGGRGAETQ
Summary of the method: as §1

ELF3 = target: T11, ELF3 (Homo sapiens, UniProt P78545 1-371); conditions: protein: recombinant; tags: N-terminal GST; dsDNA, one strand shown
T11 sequence: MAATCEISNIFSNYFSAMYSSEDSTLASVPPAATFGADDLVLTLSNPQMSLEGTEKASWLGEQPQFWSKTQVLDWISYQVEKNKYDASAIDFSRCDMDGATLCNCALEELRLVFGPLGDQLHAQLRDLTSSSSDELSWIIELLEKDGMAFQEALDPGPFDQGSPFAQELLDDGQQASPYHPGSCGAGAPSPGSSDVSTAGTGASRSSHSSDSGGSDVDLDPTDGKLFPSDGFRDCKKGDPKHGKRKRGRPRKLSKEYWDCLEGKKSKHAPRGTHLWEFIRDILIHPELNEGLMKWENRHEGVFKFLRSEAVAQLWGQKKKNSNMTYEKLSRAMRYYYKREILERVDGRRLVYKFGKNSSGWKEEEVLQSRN
Summary of the method: as §1

CRX = CRX (Homo sapiens, UniProt O43186 1-299); conditions: protein: recombinant; tags: N-terminal GST; dsDNA, one strand shown
Summary of the method: as §1

ETV1 = ETV1 (Homo sapiens, UniProt P50549 1-477); conditions: protein: recombinant; tags: N-terminal GST; dsDNA, one strand shown
Summary of the method: as §1

Sequence of ELF1 (P32519 whole entry): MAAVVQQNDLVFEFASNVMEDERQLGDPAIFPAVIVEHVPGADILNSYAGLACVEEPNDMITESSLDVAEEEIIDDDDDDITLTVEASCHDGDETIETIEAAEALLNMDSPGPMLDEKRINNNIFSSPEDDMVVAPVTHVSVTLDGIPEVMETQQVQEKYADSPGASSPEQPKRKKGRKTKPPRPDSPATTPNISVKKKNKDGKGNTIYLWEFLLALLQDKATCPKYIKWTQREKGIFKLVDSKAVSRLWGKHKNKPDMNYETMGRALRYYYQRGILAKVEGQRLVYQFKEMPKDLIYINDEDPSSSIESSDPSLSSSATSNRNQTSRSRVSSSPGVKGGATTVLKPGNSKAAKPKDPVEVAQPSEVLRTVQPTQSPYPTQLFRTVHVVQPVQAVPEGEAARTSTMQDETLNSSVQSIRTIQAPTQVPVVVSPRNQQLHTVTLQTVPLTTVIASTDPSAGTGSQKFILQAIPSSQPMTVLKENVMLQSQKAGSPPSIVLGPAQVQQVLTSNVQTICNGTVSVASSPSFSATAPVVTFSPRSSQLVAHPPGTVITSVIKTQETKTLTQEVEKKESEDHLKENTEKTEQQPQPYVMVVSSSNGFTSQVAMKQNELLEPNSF
Sequence of CRX (O43186 whole entry): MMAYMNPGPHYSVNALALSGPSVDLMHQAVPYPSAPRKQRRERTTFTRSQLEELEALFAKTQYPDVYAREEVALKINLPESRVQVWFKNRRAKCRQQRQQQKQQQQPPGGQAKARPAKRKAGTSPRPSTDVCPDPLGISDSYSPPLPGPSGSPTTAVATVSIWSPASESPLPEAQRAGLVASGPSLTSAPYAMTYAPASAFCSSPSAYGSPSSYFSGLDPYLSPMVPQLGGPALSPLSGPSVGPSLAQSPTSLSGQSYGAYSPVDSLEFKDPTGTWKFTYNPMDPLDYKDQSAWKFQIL
Sequence of SPIB (Q01892 whole entry): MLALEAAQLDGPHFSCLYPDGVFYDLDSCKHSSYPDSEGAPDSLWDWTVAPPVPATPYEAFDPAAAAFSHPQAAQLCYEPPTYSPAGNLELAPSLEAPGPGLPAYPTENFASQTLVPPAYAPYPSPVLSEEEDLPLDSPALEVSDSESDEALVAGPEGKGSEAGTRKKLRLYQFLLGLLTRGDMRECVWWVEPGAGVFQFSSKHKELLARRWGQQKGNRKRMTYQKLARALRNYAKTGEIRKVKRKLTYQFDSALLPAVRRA
Sequence of ETV5 (P41161 whole entry): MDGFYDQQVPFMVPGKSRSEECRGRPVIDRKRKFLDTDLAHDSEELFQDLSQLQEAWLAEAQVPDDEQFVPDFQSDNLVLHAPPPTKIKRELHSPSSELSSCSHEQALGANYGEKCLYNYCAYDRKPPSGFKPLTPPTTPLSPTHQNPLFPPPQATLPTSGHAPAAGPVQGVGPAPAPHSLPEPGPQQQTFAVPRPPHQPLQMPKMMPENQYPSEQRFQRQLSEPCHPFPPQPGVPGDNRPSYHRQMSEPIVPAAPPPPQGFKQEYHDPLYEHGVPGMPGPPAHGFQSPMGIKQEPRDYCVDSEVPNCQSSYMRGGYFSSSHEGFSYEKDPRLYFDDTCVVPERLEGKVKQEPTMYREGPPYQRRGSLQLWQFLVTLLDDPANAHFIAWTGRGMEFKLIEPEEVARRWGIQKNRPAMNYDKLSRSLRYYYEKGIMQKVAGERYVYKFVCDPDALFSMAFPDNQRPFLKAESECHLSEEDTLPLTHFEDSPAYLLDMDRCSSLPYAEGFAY
Sequence of HSF1 (Q00613 whole entry): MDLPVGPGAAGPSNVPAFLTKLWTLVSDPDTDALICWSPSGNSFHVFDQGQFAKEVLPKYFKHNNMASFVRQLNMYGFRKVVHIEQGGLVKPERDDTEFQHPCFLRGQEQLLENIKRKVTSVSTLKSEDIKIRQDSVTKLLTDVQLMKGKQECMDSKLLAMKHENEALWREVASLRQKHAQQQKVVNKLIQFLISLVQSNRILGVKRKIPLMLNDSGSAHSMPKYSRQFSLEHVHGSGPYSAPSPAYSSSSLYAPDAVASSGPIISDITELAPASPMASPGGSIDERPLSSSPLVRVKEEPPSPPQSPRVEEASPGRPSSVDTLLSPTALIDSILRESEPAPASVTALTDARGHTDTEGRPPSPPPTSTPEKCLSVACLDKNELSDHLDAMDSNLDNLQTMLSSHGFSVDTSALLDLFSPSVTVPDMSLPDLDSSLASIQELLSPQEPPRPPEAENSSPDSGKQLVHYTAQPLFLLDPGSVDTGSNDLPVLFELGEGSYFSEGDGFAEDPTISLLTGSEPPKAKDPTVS
Sequence of ELF4 (Q99607 whole entry): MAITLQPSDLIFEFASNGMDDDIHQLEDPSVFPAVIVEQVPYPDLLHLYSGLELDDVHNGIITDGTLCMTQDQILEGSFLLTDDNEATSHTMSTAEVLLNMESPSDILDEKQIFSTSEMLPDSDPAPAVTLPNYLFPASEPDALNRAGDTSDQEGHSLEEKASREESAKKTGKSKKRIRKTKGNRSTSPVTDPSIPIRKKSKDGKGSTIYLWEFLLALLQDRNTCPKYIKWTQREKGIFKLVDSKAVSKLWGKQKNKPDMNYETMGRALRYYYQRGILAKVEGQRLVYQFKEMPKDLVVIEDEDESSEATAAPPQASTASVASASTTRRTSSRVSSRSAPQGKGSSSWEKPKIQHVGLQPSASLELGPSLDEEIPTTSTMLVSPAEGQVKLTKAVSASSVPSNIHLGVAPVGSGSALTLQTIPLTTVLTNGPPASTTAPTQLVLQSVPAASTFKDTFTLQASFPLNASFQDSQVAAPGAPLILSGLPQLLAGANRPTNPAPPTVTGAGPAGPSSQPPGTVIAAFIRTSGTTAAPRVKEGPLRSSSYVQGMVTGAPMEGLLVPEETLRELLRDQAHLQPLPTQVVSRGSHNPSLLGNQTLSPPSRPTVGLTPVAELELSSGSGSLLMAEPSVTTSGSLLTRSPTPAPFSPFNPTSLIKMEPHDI
Sequence of ETV1 (P50549 whole entry): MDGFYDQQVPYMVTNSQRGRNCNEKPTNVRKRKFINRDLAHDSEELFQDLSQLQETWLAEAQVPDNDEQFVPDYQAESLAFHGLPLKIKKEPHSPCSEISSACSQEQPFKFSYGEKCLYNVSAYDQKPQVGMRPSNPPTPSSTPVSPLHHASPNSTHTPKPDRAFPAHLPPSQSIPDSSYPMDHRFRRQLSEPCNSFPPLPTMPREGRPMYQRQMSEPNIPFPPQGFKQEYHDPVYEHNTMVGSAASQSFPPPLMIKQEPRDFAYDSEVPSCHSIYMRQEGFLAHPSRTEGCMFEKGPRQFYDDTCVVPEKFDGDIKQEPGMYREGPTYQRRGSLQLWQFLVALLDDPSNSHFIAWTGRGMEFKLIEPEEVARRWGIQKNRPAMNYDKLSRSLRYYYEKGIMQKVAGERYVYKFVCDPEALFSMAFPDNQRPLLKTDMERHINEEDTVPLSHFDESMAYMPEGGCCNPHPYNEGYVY

Sequence: TTTCTA
- binding signal (FLI1): 1.3 fold enrichment (6-mer frequency, TF over GST control)
- binding signal (ELK1): 1.39 fold enrichment (6-mer frequency, TF over GST control)
- binding signal (GABPA): 1.29 fold enrichment (6-mer frequency, TF over GST control)
- binding signal (ERG): 1.34 fold enrichment (6-mer frequency, TF over GST control)
- binding signal (ELF1): 1.28 fold enrichment (6-mer frequency, TF over GST control)
- binding signal (EHF): 1.36 fold enrichment (6-mer frequency, TF over GST control)
- binding signal (SPI1): 1.36 fold enrichment (6-mer frequency, TF over GST control)
- binding signal (SPIB): 1.19 fold enrichment (6-mer frequency, TF over GST control)
- binding signal (ELK3): 1.26 fold enrichment (6-mer frequency, TF over GST control)
- binding signal (FEV): 1.34 fold enrichment (6-mer frequency, TF over GST control)
- binding signal (ETV5): 1.37 fold enrichment (6-mer frequency, TF over GST control)
- binding signal (HSF1): 3.01 fold enrichment (6-mer frequency, TF over GST control)
- binding signal (SPIC): 1.52 fold enrichment (6-mer frequency, TF over GST control)
- binding signal (ELF4): 1.33 fold enrichment (6-mer frequency, TF over GST control)
- binding signal (ELK4): 1.34 fold enrichment (6-mer frequency, TF over GST control)
- binding signal (ETV2): 1.27 fold enrichment (6-mer frequency, TF over GST control)
- binding signal (ELF3): 1.36 fold enrichment (6-mer frequency, TF over GST control)
- binding signal (CRX): 1.97 fold enrichment (6-mer frequency, TF over GST control)
- binding signal (ETV1): 1.47 fold enrichment (6-mer frequency, TF over GST control)
